This is a sample that favours compounds with a hit; in the whole collection about 1.7% have one here.
Mtb betalactam: beta-lactam sensitization of Mtb H37Rv. M. tuberculosis H37Rv growth with meropenem, percent inhibition. inhibition, % at 25 µM. 330,000 tested, 0.27% active; call rule not given here;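 also: growth measured after seven days incubation then overnight dye step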
RecA splice inh: Mtb RecA intein splicing inhibition. inhibition, % (test concentration not listed). P9WHJ3. 290,000 tested, 0.75% active. AID 2221. cell-free RecA intein splicing, fluorescence; in the data active = inhibition above about 30%; inconclusive = no clear call, values can overlap the other calls
Target sequence (P9WHJ3 whole entry, looked up, canonical isoform): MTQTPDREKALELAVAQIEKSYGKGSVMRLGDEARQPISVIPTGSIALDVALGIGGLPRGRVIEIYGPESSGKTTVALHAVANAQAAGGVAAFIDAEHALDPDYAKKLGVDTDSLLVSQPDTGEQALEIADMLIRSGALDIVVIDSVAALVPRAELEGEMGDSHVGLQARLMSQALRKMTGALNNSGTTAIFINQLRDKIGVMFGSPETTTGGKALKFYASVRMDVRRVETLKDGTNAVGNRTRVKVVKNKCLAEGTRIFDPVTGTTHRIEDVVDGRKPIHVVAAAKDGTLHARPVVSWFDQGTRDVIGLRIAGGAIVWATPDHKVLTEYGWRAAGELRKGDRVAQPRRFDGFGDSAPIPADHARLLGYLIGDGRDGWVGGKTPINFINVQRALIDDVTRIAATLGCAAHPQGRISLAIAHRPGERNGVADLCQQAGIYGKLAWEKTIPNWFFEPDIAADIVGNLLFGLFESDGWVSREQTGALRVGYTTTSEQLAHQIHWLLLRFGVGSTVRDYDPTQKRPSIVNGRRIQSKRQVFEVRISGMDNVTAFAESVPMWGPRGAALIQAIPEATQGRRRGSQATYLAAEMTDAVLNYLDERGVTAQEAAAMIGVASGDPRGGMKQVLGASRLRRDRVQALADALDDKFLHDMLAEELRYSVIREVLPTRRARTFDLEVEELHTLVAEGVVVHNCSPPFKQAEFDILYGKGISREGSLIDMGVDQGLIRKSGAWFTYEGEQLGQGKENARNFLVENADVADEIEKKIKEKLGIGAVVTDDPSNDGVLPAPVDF
CCHF vOTU inh: CCHFV vOTU protease inhibition; Pep-AMC fluorescence; AID 651958; 370,000 tested, 0.55% active; inhibition, % at 11.5 µM; in the data active = inhibition above about 30%
PfHsp40 yeast: compounds rescuing yeast from Plasmodium falciparum HSP40 toxicity; growth rescue, % at 12.5 µM; 340,000 tested, 0.68% active; AID 504582; S. cerevisiae expressing PfHsp40, growth rescue, ATP luminescence; in the data active = growth rescue above about 28%, passing the limit was not always enough; inconclusive = no clear call, values can overlap the other calls;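 also: yeast W303a lacking pdr1 and pdr3 grown in galactose medium; growth measured after three days at 30 °C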
Mtb hypoxia inh: Mtb hypoxia fluorescent reporter inhibition. AID 1159583. fluorescence inhibition, % (test concentration not listed). M. tuberculosis hypoxia-regulated fluorescent reporter, fluorescence. 300,000 tested, 0.1% active; in the data active = fluorescence inhibition mostly above about 23%, no sharp cut-off; inactive = mostly below about 17%
Numbers stand for hits; 0 = inactive; ? = inconclusive; - = no result given.

SMILES | Mtb betalactam | RecA splice inh | CCHF vOTU inh | PfHsp40 yeast | Mtb hypoxia inh
Cc1oc2ccc(OC(=O)N(C)C)cc2c1C(=O)OC(C)C | 0 | 0 | 0 | 159.8 | 0
Cc1cccc(CS(=O)(=O)c2ncc(Cl)c(C(=O)NCc3ccccc3)n2)c1 | 0 | 0 | 0 | 0 | 0
CC(C)=CC(=O)Nc1ccc(Cl)cc1 | 0 | 0 | 0 | 0 | 0
CCN(CC)c1nc(-c2ccccn2)nc(-c2ccccc2)c1C#N | 0 | 0 | 0 | 71 | 0
S=C(NCCSCc1ccc(Cl)c(Cl)c1)Nc1ccccc1 | 0 | 0 | 0 | 0 | -
O=C(O)COc1cccc(/C=C2/SC(=S)N(Cc3ccccc3)C2=O)c1 | 0 | 44.5 | 0 | 0 | 0
O=C(NN=Cc1c(O)ccc2ccccc12)c1cccnc1 | - | - | - | - | 0
Cc1cc(C(=O)N/N=C/c2ccc(O)c(O)c2O)c(C)n1-c1ccccc1 | - | 0 | 0 | 87 | -
Cc1ccc(-c2[nH]c3cc(C(=O)NCCCn4ccnc4)ccc3c(=O)c2O)cc1 | 0 | 0 | 0 | ? | 0
CCOC(=O)c1sc(N2C(=O)C(O)=C(C(=O)c3ccc(C)o3)C2c2ccc(OC)c(OC)c2)nc1C (stereo unspecified) | 0 | 0 | 0 | 42 | 0
CCOC(=O)C(C)Sc1ncnc2c1nnn2-c1ccc(F)cc1 (stereo unspecified) | 0 | 37 | 0 | 0 | 0
Cc1ccc(NC(=O)CCl)cc1S(=O)(=O)N1CCCCCC1 | 0 | 52 | 0 | 0 | 0
CCN(CC)C(=S)NC(=O)c1ccc(OC)c(Br)c1 | 0 | 0 | 0 | 0 | 0
O=C(NCCF)C1CC1C(NP(=O)(c1ccccc1)c1ccccc1)c1ccccc1 (stereo unspecified) | - | - | - | - | 0
CCOc1cc(/C=C2/SC(=S)N(CC(=O)O)C2=O)ccc1OC(=O)c1cccs1 | 0 | 0 | 0 | 0 | 0
O=C(Cc1ccccn1)c1ccc(Cl)cc1 | 0 | 0 | 0 | 0 | -
CN(C(=O)c1cccc(NC(=O)Cc2ccc(NC(=O)C3CCN(S(=O)(=O)c4cccc([N+](=O)[O-])c4)CC3)cc2)c1)C1CCCC1 | - | - | 0 | 120 | 0
NC(Cc1ccc(O)cc1)c1nnc(C(CC(=O)O)NC(=O)C2CCNCC2)o1 (stereo unspecified) | - | - | - | - | 0
C=CCC[C@@H](Cc1ccc(F)cc1)C(=O)OC[C@@H](Cc1c[nH]c2ccccc12)NC(=O)[C@@H](CC=C)CC(=O)NCCO | 0 | - | 0 | 40 | 0
CC1=NNC(=O)C1CC(=O)NN=Cc1sccc1C (stereo unspecified) | - | - | - | - | 0
Cc1ccc(-c2csc(NC(=O)CSC3=NCCS3)n2)cc1 | 0 | 58 | 0 | 0 | 0
O=S(=O)(NN=Cc1ccccc1F)c1ccccc1 | - | - | - | - | 0
CC1CN(C(C)CO)C(=O)Cc2cc(NS(=O)(=O)c3ccccc3)ccc2OC1CN(C)Cc1ccc(-c2ccccc2)cc1 (stereo unspecified) | - | - | - | - | 0
C=CCc1ccc(OCC(O)COc2ccc(CC=C)cc2OC)c(OC)c1 | 0 | 0 | 0 | 46 | -
Nn1c(Cc2ccccc2)n[nH]c1=S | 0 | 0 | 0 | 0 | 0
SMILES | Mtb betalactam | RecA splice inh | CCHF vOTU inh | PfHsp40 yeast | Mtb hypoxia inh
CC(=O)NC1=C(Nc2ccc(N(C)C)cc2)C(=O)c2ccccc2C1=O | 0 | 76 | 0 | 0 | -
O=C1C(=O)N(CCN2CCOCC2)C(c2cccnc2)C1=C(O)c1ccc(Cl)cc1 (stereo unspecified) | - | - | - | - | 0
N#Cc1c(N)nc(SCc2ccncc2)c(C#N)c1-c1cccs1 | 0 | 0 | 0 | 0 | 0
O=c1c2c([nH]c3ccccc13)CCCC2 | 0 | 0 | 0 | 0 | 0
Cc1cc(Cl)ccc1OC(C)C(=O)Nc1ccc(C(=O)Nc2ccccc2C(=O)O)cc1 (stereo unspecified) | 0 | 0 | 0 | 52 | -
Cc1nn(C)c(Cl)c1S(=O)(=O)NC(c1ccccc1)[C@]1(C)CC1C(C)C(=O)Nc1ccc2ccccc2c1 (stereo partly specified) | - | - | - | - | 0
Nc1ccc(O)cc1C(=O)OCC(=O)C12CC3CC(CC(C3)C1)C2 | 0 | - | 0 | 0 | -
COc1cccc(/C=N/Nc2ncnc3scc(-c4ccccc4)c23)c1O | 0 | 0 | 0 | 422 | -
CC(=NNC(=O)Cc1ccc(Cl)c(Cl)c1)c1cccnc1 | - | - | - | - | 0
CN(C)c1nc(-c2ccccn2)nnc1-c1ccccc1 | 0 | 0 | 0 | 393 | -
CCC(C)Sc1cccc(-c2nc3cnccn3c2NC2CCCCC2)c1 (stereo unspecified) | 0 | - | 0 | 40 | 0
O=C(Nc1ccc(F)cc1)c1nn(-c2ccccc2)c(=O)cc1Cl | - | 31 | 0 | 0 | 0
O=C(CCCN1C(=O)/C(=C\c2ccccc2)SC1=S)Nc1ccc(O)cc1 | 0 | 32.4 | 0 | 0 | 0
Cc1nc(NCc2cccnc2)c2c3c(sc2n1)CCCC3 | 0 | 0 | 0 | 0 | 0
O=C(COC(=O)c1ccccc1NCCO)NCC1CCCCC1 | 0 | - | 0 | 0 | 31
COc1cc(C=O)cc(OC)c1OS(=O)(=O)c1ccc(NC(C)=O)cc1 | 0 | 0 | 0 | 0 | 0
COc1ccc2cc(C=NNC(=O)CN(c3ccccc3)S(=O)(=O)c3ccccc3)c(Cl)nc2c1 | - | - | - | - | 0
COC(=O)C1=NNC2(c3ccc(Cl)cc3)C(=O)N(c3ccccc3)C(=O)C12 (stereo unspecified) | 0 | 0 | 0 | 0 | 0
CC1SCC(=NOCc2c(Cl)cccc2Cl)CS1 (stereo unspecified) | 0 | 0 | 0 | 59 | 0
C=CCNC(=S)Nc1sc2c(c1C(=O)OCC)CCN(C(=O)OCC)C2 | 0 | 0 | 0 | 0 | 0
O=C(NCCC(=O)N1CCCCCCC1)c1ccc(Br)cc1 | 0 | - | 0 | 70.1 | 0
Cc1cc(C2=CC(=O)CC(c3ccc4c(c3)OCO4)C2)ccc1F (stereo unspecified) | - | - | - | - | 0
COc1ccc2[nH]c(=O)c(CN(Cc3cccnc3)C(=O)Nc3ccccc3)cc2c1 | 0 | 0 | 0 | 287.8 | 0
Cc1cc(Cl)ccc1OC(C)C(=O)Nc1ccc(S(=O)(=O)N2CCOCC2)cc1 (stereo unspecified) | 0 | 0 | 0 | 0 | 0
CCCOc1ccc2ccccc2c1/C=C1\SC(=O)NC1=O | 0 | 0 | 0 | 504 | 0
SMILES | Mtb betalactam | RecA splice inh | CCHF vOTU inh | PfHsp40 yeast | Mtb hypoxia inh
CCOC(=O)c1ccc(NC(=O)CC2Sc3ncnn3C2=O)cc1 (stereo unspecified) | 0 | - | 0 | 41.5 | 0
O=[N+]([O-])c1cc2cccnc2c2ncccc12 | 0 | - | 0 | - | -
O=C(c1cnc2ccc3ccccc3c2c1)c1cc(F)ccc1O | 0 | 0 | 0 | 83.6 | 0
COc1cccc(C(C)=C2SC(=S)NC2=O)c1 | - | - | 0 | 83.4 | -
O=[N+]([O-])c1c(Nc2ccccc2)ccc2nonc12 | 0 | 0 | 0 | 0 | 0
O=C(c1ccc(S(=O)(=O)N2CCCCCC2)cc1)N1CCC(CN2C(=O)c3cccc4cccc(c34)C2=O)CC1 | 0 | 0 | 0 | 44 | 0
COc1cc2cc(C(=O)N3CC(COS(C)(=O)=O)c4ccc(O)cc43)[nH]c2c(OC)c1OC (stereo unspecified) | - | - | - | 63.4 | -
CN1CCc2cc3c(c4c2[C@H]1[C@H](O)c1ccccc1-4)OCO3 | 0 | 0 | 37 | 0 | -
CC(=NNc1ccc(C(=O)O)cc1)c1ccc2c(c1)Nc1ccccc1S2 | - | - | - | - | 0
Clc1c(Cl)c(Cl)c2n[nH]nc2c1Cl | 0 | 0 | 0 | 59 | 0
COc1ccc(OC)c(NC(=O)C(=O)NN=C(C)CC(=O)Nc2ccc(Cl)cn2)c1 | - | - | - | - | 0
O=C(CCl)N1N=C(c2ccco2)CC1c1ccco1 (stereo unspecified) | 0 | 53.9 | 0 | 0 | -
Cn1c2ccccc2c(=O)c2ccc(NCCc3cccs3)cc21 | 0 | - | 0 | ? | 38
O=C(O)c1cccc(N/N=C(\N=Nc2ccccc2)c2ccccc2)c1 | 0 | 40.7 | 0 | 0 | -
